The first experiment has as its system Escherichia coli Nissle 1917. As to the kind of experiment: DuctApe activity index of respiration/growth curve (0 no growth to 9 maximum) (index 0-9); higher = more growth / nutrient utilisation, active = 3 or more; extreme values may be limits of the assay. The settings on record: nutrient role: sole phosphorus source (pyruvate carbon); incubation: 48 h, 37 °C.
Regarding `N[C@@H](COP(=O)(O)O)C(=O)O` [O-Phospho-L-Serine], the DuctApe activity index was 8.67 (active).

As to `O=P(O)(O)O` [Phosphate], the DuctApe activity index was 9 (active).

In the case of `Nc1ncnc2c1ncn2[C@@H]1O[C@H](CO)[C@@H](O)[C@H]1OP(=O)(O)O` [Adenosine 2`-Monophosphate], the DuctApe activity index is 9 (active).

Consider `Nc1ccn([C@@H]2O[C@H](CO)[C@@H](OP(=O)(O)O)[C@H]2O)c(=O)n1` [Cytidine 3`-Monophosphate], for which the DuctApe activity index was 0 (inactive).

With `NC(=O)OP(=O)(O)O` [Carbamyl Phosphate], the DuctApe activity index was 9 (active).

Turning to `N[C@H](COP(=O)(O)O)C(=O)O` [O-Phospho-D-Serine], the DuctApe activity index is 8.67 (active).

Consider `NCCOP(=O)(O)O` [O-Phosphoryl-Ethanolamine], for which the DuctApe activity index is 8.67 (active).

As for `N[C@@H](Cc1ccc(OP(=O)(O)O)cc1)C(=O)O` [O-Phospho-L-Tyrosine], the DuctApe activity index is 8.67 (active).

Still in this experiment, the particulars now being: nutrient role: sole sulfur source (pyruvate carbon); incubation: 48 h, 37 °C.
As to `N[C@H](CS)C(=O)O` [D-Cysteine], the DuctApe activity index is 7.33 (active).

For the compound `CSCCC(NC(C)=O)C(=O)O` (racemic) [N-Acetyl-D,L-Methionine], the DuctApe activity index was 7 (active).

As for `NC(N)=S` [Thiourea], the DuctApe activity index is 6.33 (active).

As for `C[C@H](CCC(=O)NCCS(=O)(=O)O)[C@H]1CC[C@H]2[C@@H]3[C@H](O)C[C@@H]4C[C@H](O)CC[C@]4(C)[C@H]3C[C@H](O)[C@]12C` [Taurocholic acid], the DuctApe activity index was 4 (active).

Take `N[C@@H](CS(=O)(=O)O)C(=O)O` [L-Cysteic acid]: the DuctApe activity index is 7 (active).

Consider `NCCS(=O)O` [Hypotaurine], for which the DuctApe activity index is 8 (active).

Consider `N[C@@H](CSCSC[C@H](N)C(=O)O)C(=O)O` [L-Djenkolic acid], for which the DuctApe activity index is 8 (active).

The record behind these values is the supplement of paper PMC9801561.
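Further: biolog PM4 phosphorus and sulfur plates, tetrazolium violet dye reduction read in the OmniLog every 15 min, kinetic curves scored by DuctApe, each plate run in triplicate.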
